# Results reported in PubChem BioAssay AID720554 (ICCB-Longwood Screening Facility, Harvard Medical School, 2013).
# Screen size: about 12,000 compounds; about 45 (0.4%) were called active. No stated cut-off is given here; in the data, active means inhibition mostly above about 83% (no sharp cut-off); inactive means mostly below about 52%. The sample as a whole holds a higher share of actives than the screen did.
# Legend:
# [1] = BmaI1 acyl-homoserine lactone synthase inhibition – biochemical, fluorescence intensity, with counterscreen (AID 720554); conditions: BmaI1 enzyme assay, measured here: counterscreen fluorescence % control, concentration not given here
# [2] = test system: acyl-homoserine lactone synthase BmaI1 (Burkholderia mallei ATCC 23344); experiment: as above; conditions: BmaI1 enzyme assay, stronger effect = higher value, concentration not given here
SMILES,inhibition [1],inhibition [2]
Cn1c(Cc2nnc3n2-c2ccccc2SC3)nc2ccccc21,-1%,28.5% (inactive)
Cn1c(Cc2cccs2)nnc1SCC(=O)N1CCNC1=O,2.5%,15% (inactive)
N#CCC(=O)Nc1ccc(C(=O)NCc2ccccc2)cc1,21.5%,29.5% (inactive)
CCN(C(=O)Cn1ncc(Cl)c(Cl)c1=O)C1CCS(=O)(=O)C1 (stereo not given),6%,12% (inactive)
O=C1NC(C(=O)O)Cc2ccccc21 (stereo not given),9%,15% (inactive)
CC1CC(C)CN(C(=O)c2cc3ccccc3oc2=O)C1 (stereo not given),9%,8.5% (inactive)
COc1ccc(C(=O)OCc2ccccc2F)c(OC)c1OC,12.5%,0% (inactive)
COc1ccc(Br)cc1CN(C)CN1C(=O)C2CC=CCC2C1=O (stereo not given),10.5%,3.5% (inactive)
CN(CC(=O)Nc1ccc(Cl)cc1)C(=O)c1ccc(OC(F)F)cc1,17%,13% (inactive)
Cc1nc(N2CCCC2)sc1C(=O)c1oc2ccccc2c1C,17%,20% (inactive)
Cc1csc(SCC(=O)c2ccc(S(=O)(=O)N3CCCCC3)cc2)n1,21.5%,58.5% (inactive)
c1cc2n[nH]nc2cn1,-4%,12% (inactive)
N/C(Cc1nc2ccccc2[nH]1)=N\O,2%,24% (inactive)
Cc1sc2ncnc(N3CCc4ccccc43)c2c1C,6%,8.5% (inactive)
O=C(CCc1nc2ccccc2o1)Nc1cccc(-n2cnnn2)c1,6.5%,16.5% (inactive)
COP1(=S)/C(=C2/N(C)c3ccccc3C2(C)C)C=NN1C (stereo not given),6%,88% (active)
COc1cccc(Nc2nnc(SCC(=O)c3cc(C)n(C)c3C)s2)c1,9%,20% (inactive)
O=S(=O)(c1ccc2oc(=S)n(CN3CCOCC3)c2c1)N1CCOCC1,4%,99.5% (active)
COC(=O)c1ccc(C(c2c(O)ccc3ccccc23)N2CCOCC2)cc1 (stereo not given),11%,18% (inactive)
NS(=O)(=O)c1cc(C(=O)O)cs1,-4.5%,3% (inactive)

SMILES,inhibition [1],inhibition [2]
Cc1ccc2nc(N3CCCC3)nc(-c3ccccc3)c2c1,2.5%,3% (inactive)
COc1ccc2c(Cl)c(-c3nnc4n3CCC4)sc2c1,-3.5%,6.5% (inactive)
O=C(NCc1ccccc1)c1cccc(OCC(=O)N2CCOCC2)c1,-11%,-13.5% (inactive)
CC(=O)NS(=O)(=O)c1ccc(N)cc1,9.5%,-0.5% (inactive)
COc1cc(OC)c(OC)cc1CNC(=O)CCc1c(C)noc1C,0%,11% (inactive)
CC(C)NC(=S)NNc1ccccc1C(F)(F)F,-31%,14% (inactive)
CC(=O)NCCc1ccc(-c2csc(N)n2)cc1,41%,24% (inactive)
Cc1c(CN2CC=C(c3ccccc3)CC2)c(=O)n(-c2ccccc2)n1C,-2.5%,9% (inactive)
CC1=C/C(=N\NC(=O)COc2ccc(C#N)cc2)CC(C)(C)C1,2%,9% (inactive)
COC(=O)c1c(C)[nH]c(=O)[nH]c1=S,1.5%,-6.5% (inactive)
Cc1csc(C(C#N)C(=O)CSc2ccc3c(c2)OCCO3)n1 (stereo not given),0%,16% (inactive)
Cn1c(CC(N)=S)nc2ccccc21,17%,92.5% (active)
Cn1c(-c2ccco2)n[nH]c1=S,80%,96.5% (inactive)
Oc1c(C(c2cccnc2)N2CCCCC2)ccc2cccnc12 (stereo not given),-53.5%,-20.5% (inactive)
O=C1NC(c2cccc(O)c2O)Nc2sc3c(c21)CCC3 (stereo not given),19%,83% (active)
Cc1ccccc1-n1cc[nH]c1=S,4.5%,23.5% (inactive)
Ic1ccc(-c2ncc3ccccn23)cc1,11%,17.5% (inactive)
COC(=O)Cc1c(C(=O)OC)sc(N)c1C#N,0.5%,5.5% (inactive)
Nc1nnc(-c2cccs2)c(=O)n1N,70.5%,20% (inactive)
COc1ccc(C(=O)Nc2ccc(N3CCCCC3)cc2)cc1,-2%,22.5% (inactive)

SMILES,inhibition [1],inhibition [2]
N#CC1=C(N)N(c2ccccc2)C(=O)C1,0%,-10.5% (inactive)
Nn1c(NNC(=O)c2ccccc2)nnc(-c2cccs2)c1=O,11.5%,92% (active)
N#Cc1ccccc1NC(=O)CN1CCNC(=O)C1,5%,6% (inactive)
Cc1csc(=Nc2ccccc2F)n1/N=C/c1ccncc1,-3%,89% (active)
O=C1Cc2ccccc2C(=O)N1,7%,99.5% (active)
CCc1ccc(C2=Nn3c(nnc3-c3cccc(S(=O)(=O)N(CC)CC)c3)SC2)cc1,3%,21% (inactive)
Cc1cc(O)c(CN2CC=C(c3ccccc3)CC2)cc1C(C)C,-16%,-85.5% (active)
COc1ccccc1C(=O)NC(=O)CSc1cccc[n+]1[O-],10%,16.5% (inactive)
CCCCn1ccnc1C(=O)c1ccc(S(=O)(=O)N2CCCC2)cc1,1%,8% (inactive)
Cc1ccc(NC(=O)Nc2ccc(N(C)C)cc2)cc1,3.5%,98.5% (active)
CNC(=O)NC(=O)C(C)N1CCc2ccccc2C1 (stereo not given),-2.5%,2.5% (inactive)
CN1/C(=C\C=Nc2ccccc2N)C(C)(C)c2ccccc21,-25%,-9% (inactive)
COc1cc2c(cc1NC(=O)C(C)Sc1nncn1C)oc1ccccc12 (stereo not given),-6.5%,16.5% (inactive)
Cc1cccc(OCc2nnc3n2-c2ccccc2SC3)c1,-6.5%,-1.5% (inactive)
Cc1sc2ncnc(N)c2c1C,9.5%,89.5% (active)
Cc1csc(Cc2nc3ccccc3n2C)n1,8%,16% (inactive)
COc1ccc(Cc2nnc3n2N=C(c2ccc(CNC(C)=O)o2)CS3)cc1,6%,15.5% (inactive)
O=S1(=O)CCN2C=CSC2=N1,11.5%,17% (inactive)
CN(C)S(=O)(=O)c1cccc(-c2nnc3n2CCCCC3)c1,-2%,-4.5% (inactive)
O=C1c2ccccc2C(=O)N1/N=C/c1ccc(-c2ccccc2Br)o1,2.5%,4.5% (inactive)
